Experimental data taken from PubChem BioAssay (EPA / NIEHS).
The source made the active and inactive calls. How the source made its calls: active means hit-call score of the fitted dose curve at least 0.9, where 1 is the maximum; inactive means score below 0.9.

Columns and labels:
[1] = CEETOX_H295R_PROG: CeeTox H295R High-throughput Steroidogenesis Assay for Progesterone (PROG) (AID 2283442); conditions: actives raise or lower the signal
Procedure, shortened: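 Measured analyte is progesterone secreted by H295R cells at 48 h of chemical treatment, following 10 uM forskolin priming. Quantitation used HPLC-MS/MS against a 7-point standard curve; cytotoxicity was checked by MTT absorbance.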

[2] = read-out: Fatty acid synthase (Homo sapiens) (UniProt P49327); assay: LTEA_HepaRG_FASN: Life Technologies and Expression Analysis (LTEA) Assay for Fatty Acid Synthase (FASN) using HepaRG (AID 2283448); conditions: mRNA level, 48 h; actives raise or lower the signal
Procedure, shortened: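 Cells were plated, cultured 48 h, switched to serum-free induction medium, then dosed in duplicate (max 100 uM, half-log dilutions, 0.5% DMSO) for 48 h. RNA was then isolated and FASN quantified by qRT-PCR.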

[3] = read-out: Cyclin Dependent Kinase Inhibitor 1A (CDKN1A), CDKN1A (gene 1026); assay: LTEA_HepaRG_CDKN1A: Life Technologies and Expression Analysis (LTEA) Assay for Cyclin Dependent Kinase Inhibitor 1A (CDKN1A) using HepaRG (AID 2283450); conditions: mRNA level, 48 h; actives raise or lower the signal
Procedure, shortened: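 Gain or loss of CDKN1A transcript is scored by bidirectional fitting against 0.5% DMSO vehicle. Human HepaRG cultures receive chemicals for 48 h across an 8-point series peaking at 100 uM; expression comes from qRT-PCR.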

[4] = read-out: Cyclin D1 (CCND1), CCND1 (gene 595); assay: LTEA_HepaRG_CCND1: Life Technologies and Expression Analysis (LTEA) Assay for Cyclin D1 (CCND1) using HepaRG (AID 2283451); conditions: mRNA level, 48 h; actives raise or lower the signal
Procedure, shortened: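 Expression change is measured by qRT-PCR in HepaRG cells after 48 h treatment across eight concentrations topping at 100 uM, with duplicate wells and DMSO (0.5%) serving as baseline for bidirectional fitting.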

[5] = read-out: catalase (CAT), CAT (gene 847); assay: LTEA_HepaRG_CAT: Life Technologies and Expression Analysis (LTEA) Assay for catalase (CAT) using HepaRG (AID 2283452); conditions: mRNA level, 48 h; actives raise or lower the signal;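 on AC50: TaqMan qRT-PCR signal normalized to ACTB GAPDH and POLR2A housekeeping genes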
Procedure, shortened: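 Expression of CAT was quantified by TaqMan qRT-PCR with ACTB/GAPDH/POLR2A normalization after 48 h chemical exposure of HepaRG. Eight-point half-log series, top 100 uM, in 0.5% DMSO; gain or loss fitted against vehicle.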

[6] = read-out: Cytochrome P450 (CYP1A1), CYP1A1 (gene 1543); assay: LTEA_HepaRG_CYP1A1: Life Technologies and Expression Analysis (LTEA) Assay for Cytochrome P450 (CYP1A1) using HepaRG (AID 2283454); conditions: mRNA level, 48 h; actives raise or lower the signal
Procedure, shortened: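 Using HepaRG cultures with 0.5% DMSO as vehicle, eight-concentration exposures (max 100 uM) lasted 48 h. Transcript levels were measured by TaqMan qRT-PCR and normalized to ACTB, GAPDH and POLR2A.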

[7] = read-out: CFLAR gene, CFLAR (gene 8837); assay: LTEA_HepaRG_CFLAR: Life Technologies and Expression Analysis (LTEA) Assay for CFLAR gene using HepaRG (AID 2283455); conditions: mRNA level, 48 h; actives raise or lower the signal
Procedure, shortened: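 Transcript level by qRT-PCR (normalized to ACTB, GAPDH and POLR2A) after 48 h chemical exposure of HepaRG cells, top concentration 100 uM with half-log steps, 0.5% DMSO vehicle, duplicates; fitted bidirectionally against DMSO baseline.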

[8] = read-out: Forkhead box O1 (FOXO1), FOXO1 (gene 2308); assay: LTEA_HepaRG_FOXO1: Life Technologies and Expression Analysis (LTEA) Assay for Forkhead box O1 (FOXO1) using HepaRG (AID 2283456); conditions: mRNA level, 48 h; actives raise or lower the signal
Procedure, shortened: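 FOXO1 transcript quantified by qRT-PCR after 48 h chemical exposure (top 100 uM, half-log steps, 0.5% DMSO) of HepaRG cells, housekeeping-normalized (ACTB/GAPDH/POLR2A). Changes fitted in both directions relative to vehicle.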

[9] = read-out: growth arrest and DNA damage 45 (GADD45A), GADD45A (gene 1647); assay: LTEA_HepaRG_GADD45A: Life Technologies and Expression Analysis (LTEA) Assay for growth arrest and DNA damage 45 (GADD45A) using HepaRG (AID 2283458); conditions: mRNA level, 48 h; actives raise or lower the signal
Procedure, shortened: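 Transcript induction or loss, quantified by TaqMan qRT-PCR against three housekeeping genes, is the read-out. HepaRG cells received chemicals for 48 h across eight half-log concentrations from 100 uM in 0.5% DMSO; gain and loss fitted relative to DMSO.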

[10] = read-out: Forkhead box O3 (FOXO3), FOXO3 (gene 2309); assay: LTEA_HepaRG_FOXO3: Life Technologies and Expression Analysis (LTEA) Assay for Forkhead box O3 (FOXO3) using HepaRG (AID 2283459); conditions: mRNA level, 48 h; actives raise or lower the signal
Procedure, shortened: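 FOXO3 transcript measured by qRT-PCR (normalized to ACTB, GAPDH, POLR2A) after 48 h exposure of HepaRG cells in serum-free induction medium. Duplicates, eight half-log concentrations up to 100 uM, 0.5% DMSO; gain or loss fitted against DMSO.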

[11] = read-out: ABC Transporter (ABCB1), ABCB1 (gene 5243); assay: LTEA_HepaRG_ABCB1: Life Technologies and Expression Analysis (LTEA) Assay for ABC Transporter (ABCB1) using HepaRG (AID 2283460); conditions: mRNA level, 48 h; actives raise or lower the signal
Procedure, shortened: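 ABCB1 transcript level measured by TaqMan qRT-PCR against three housekeeping genes after 48 h chemical exposure of differentiated HepaRG cells. Top concentration 100 uM, half-log steps, eight points, 0.5% DMSO vehicle; bidirectional fit relative to DMSO.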

[12] = read-out: growth arrest and DNA damage 45 (GADD45B), GADD45B (gene 4616); assay: LTEA_HepaRG_GADD45B: Life Technologies and Expression Analysis (LTEA) Assay for growth arrest and DNA damage 45 (GADD45B) using HepaRG (AID 2283461); conditions: mRNA level, 48 h; actives raise or lower the signal
Procedure, shortened: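 Human HepaRG monolayers receive chemicals for 48 h at eight half-log concentrations, highest 100 uM, in 0.5% DMSO. Expression is measured by TaqMan qRT-PCR and normalized to ACTB, GAPDH and POLR2A.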

[13] = read-out: ABC Transporter (ABCC3), ABCC3 (gene 8714); assay: LTEA_HepaRG_ABCC3: Life Technologies and Expression Analysis (LTEA) Assay for ABC Transporter (ABCC3) using HepaRG (AID 2283462); conditions: mRNA level, 48 h; actives raise or lower the signal
Procedure, shortened: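 Transcriptional change of ABCC3 in HepaRG after 48 h treatment, determined by qRT-PCR normalized to endogenous controls. Concentrations spanned eight half-log steps to 100 uM in 0.5% DMSO.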

[14] = read-out: ABC Transporter (ABCB11), ABCB11 (gene 8647); assay: LTEA_HepaRG_ABCB11: Life Technologies and Expression Analysis (LTEA) Assay for ABC Transporter (ABCB11) using HepaRG (AID 2283463); conditions: mRNA level, 48 h; actives raise or lower the signal
Procedure, shortened: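 ABCB11 transcript levels quantified by TaqMan qRT-PCR against three housekeeping genes after 48 h chemical exposure of HepaRG cultures. Concentrations up to 100 uM in half-log steps, 0.5% DMSO vehicle; both induction and suppression scored.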

[15] = read-out: Tumor necrosis factor receptor superfamily member 6 (Homo sapiens) (UniProt P25445); assay: LTEA_HepaRG_FAS: Life Technologies and Expression Analysis (LTEA) Assay for Fas cell surface death receptor (FAS) using HepaRG (AID 2283447); conditions: mRNA level, 48 h; actives raise or lower the signal
Procedure, shortened: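 FAS transcript level was measured by TaqMan qRT-PCR against three housekeeping genes after 48 h chemical exposure. Cells were HepaRG, 0.5% DMSO vehicle, with a top concentration of 100 uM and half-log dilutions over eight points, in duplicate.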

[16] = read-out: Cyclin D2 (CCND2), CCND2 (gene 894); assay: LTEA_HepaRG_CCND2: Life Technologies and Expression Analysis (LTEA) Assay for Cyclin D2 (CCND2) using HepaRG (AID 2283449); conditions: mRNA level, 48 h; actives raise or lower the signal
Procedure, shortened: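 CCND2 transcript levels, quantified by qRT-PCR and normalised to three housekeeping genes, were fitted bidirectionally against 0.5% DMSO. HepaRG cultures were dosed 48 h in duplicate with an 8-point half-log series up to 100 uM.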

[17] = read-out: flavin-containing dimethylaniline monooxygenases 3 (FMO3), FMO3 (gene 2328); assay: LTEA_HepaRG_FMO3: Life Technologies and Expression Analysis (LTEA) Assay for flavin-containing dimethylaniline monooxygenases 3 (FMO3) using HepaRG (AID 2283453); conditions: mRNA level, 48 h; actives raise or lower the signal
Procedure, shortened: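 FMO3 transcript quantified by TaqMan qRT-PCR against three housekeeping genes after 48 h chemical exposure of HepaRG cells. Eight-point half-log series, top 100 uM, 0.5% DMSO vehicle; phenobarbital 1mM induction control; up- or down-regulation fitted.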

[18] = CEETOX_H295R_TESTO: CeeTox H295R High-throughput Steroidogenesis Assay for Testosterone (TESTO) (AID 2283457); conditions: actives raise or lower the signal
Procedure, shortened: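 Steroidogenesis in H295R cells following OECD 456 with minor changes; 48 h exposure. Medium testosterone by HPLC-MS/MS, DMSO as baseline, with MTT viability run in parallel.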

Measured: AC50

Fatty acid synthase (Homo sapiens), sequence (P49327 whole entry, looked up): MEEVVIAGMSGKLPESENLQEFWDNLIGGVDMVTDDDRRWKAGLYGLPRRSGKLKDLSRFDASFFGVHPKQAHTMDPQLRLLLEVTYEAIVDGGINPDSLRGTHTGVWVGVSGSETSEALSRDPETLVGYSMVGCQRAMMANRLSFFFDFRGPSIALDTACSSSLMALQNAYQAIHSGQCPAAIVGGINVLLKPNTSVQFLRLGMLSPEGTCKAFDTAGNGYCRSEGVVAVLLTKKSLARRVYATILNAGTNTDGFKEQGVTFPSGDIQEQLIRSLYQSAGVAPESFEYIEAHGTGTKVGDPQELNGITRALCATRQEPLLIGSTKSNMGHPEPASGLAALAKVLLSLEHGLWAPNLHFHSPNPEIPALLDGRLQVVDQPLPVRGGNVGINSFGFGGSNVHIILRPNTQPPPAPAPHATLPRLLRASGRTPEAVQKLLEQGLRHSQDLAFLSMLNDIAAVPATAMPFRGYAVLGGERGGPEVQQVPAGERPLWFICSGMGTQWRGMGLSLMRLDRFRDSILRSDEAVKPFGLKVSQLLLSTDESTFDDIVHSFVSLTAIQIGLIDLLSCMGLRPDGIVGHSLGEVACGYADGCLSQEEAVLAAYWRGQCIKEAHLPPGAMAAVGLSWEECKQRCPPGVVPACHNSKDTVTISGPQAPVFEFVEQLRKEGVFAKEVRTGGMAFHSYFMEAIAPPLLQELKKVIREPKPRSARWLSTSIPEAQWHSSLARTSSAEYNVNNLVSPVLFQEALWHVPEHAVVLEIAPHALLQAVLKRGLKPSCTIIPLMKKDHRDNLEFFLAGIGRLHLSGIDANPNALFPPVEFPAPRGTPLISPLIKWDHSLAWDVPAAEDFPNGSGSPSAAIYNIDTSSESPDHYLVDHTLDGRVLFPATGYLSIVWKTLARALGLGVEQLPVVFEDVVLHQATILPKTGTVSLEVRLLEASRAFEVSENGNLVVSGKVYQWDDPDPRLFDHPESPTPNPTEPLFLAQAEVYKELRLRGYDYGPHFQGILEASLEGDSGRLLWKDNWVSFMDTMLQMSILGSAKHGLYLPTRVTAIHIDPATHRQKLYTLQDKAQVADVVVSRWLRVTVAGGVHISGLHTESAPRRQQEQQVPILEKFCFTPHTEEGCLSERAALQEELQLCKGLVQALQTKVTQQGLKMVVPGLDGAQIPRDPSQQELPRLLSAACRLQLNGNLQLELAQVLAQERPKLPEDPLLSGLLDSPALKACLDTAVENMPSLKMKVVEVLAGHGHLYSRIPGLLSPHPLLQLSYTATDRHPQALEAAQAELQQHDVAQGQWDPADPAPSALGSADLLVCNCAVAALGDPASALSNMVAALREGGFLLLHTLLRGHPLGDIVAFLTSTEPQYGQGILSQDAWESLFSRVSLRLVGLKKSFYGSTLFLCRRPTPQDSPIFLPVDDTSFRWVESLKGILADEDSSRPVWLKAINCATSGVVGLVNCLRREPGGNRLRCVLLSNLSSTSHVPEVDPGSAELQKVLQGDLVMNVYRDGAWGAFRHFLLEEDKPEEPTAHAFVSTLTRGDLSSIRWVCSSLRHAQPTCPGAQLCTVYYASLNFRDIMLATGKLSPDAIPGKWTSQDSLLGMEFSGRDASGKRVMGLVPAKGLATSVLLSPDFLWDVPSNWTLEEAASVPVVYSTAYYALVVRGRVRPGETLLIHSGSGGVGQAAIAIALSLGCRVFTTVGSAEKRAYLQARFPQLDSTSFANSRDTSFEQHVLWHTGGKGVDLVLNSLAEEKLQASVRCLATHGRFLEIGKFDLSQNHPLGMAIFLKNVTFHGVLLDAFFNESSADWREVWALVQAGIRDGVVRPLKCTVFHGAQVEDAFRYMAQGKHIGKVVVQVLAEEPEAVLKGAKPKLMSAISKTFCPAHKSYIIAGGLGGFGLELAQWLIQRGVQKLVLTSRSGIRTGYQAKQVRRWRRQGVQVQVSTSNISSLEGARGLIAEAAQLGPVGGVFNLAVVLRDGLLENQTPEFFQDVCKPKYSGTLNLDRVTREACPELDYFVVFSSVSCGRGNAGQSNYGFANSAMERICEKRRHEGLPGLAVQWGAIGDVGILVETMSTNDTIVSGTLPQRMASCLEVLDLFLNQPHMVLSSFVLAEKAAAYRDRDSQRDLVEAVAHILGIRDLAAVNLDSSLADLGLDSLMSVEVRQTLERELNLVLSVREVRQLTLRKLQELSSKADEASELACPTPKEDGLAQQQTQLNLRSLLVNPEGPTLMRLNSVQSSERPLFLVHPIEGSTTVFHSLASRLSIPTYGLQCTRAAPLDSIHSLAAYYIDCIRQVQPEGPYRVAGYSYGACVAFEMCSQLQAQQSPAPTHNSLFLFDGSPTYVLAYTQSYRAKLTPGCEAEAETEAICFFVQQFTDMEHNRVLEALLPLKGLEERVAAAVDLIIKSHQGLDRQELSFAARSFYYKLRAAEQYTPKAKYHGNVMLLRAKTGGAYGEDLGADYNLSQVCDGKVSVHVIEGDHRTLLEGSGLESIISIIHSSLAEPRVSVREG

CO[C@H]1/C=C/O[C@@]2(C)Oc3c(C)c(O)c4c(O)c(c(/C=N/N5CCN(C)CC5)c(O)c4c3C2=O)NC(=O)/C(C)=C\C=C\[C@H](C)[C@H](O)[C@@H](C)[C@@H](O)[C@@H](C)[C@H](OC(C)=O)[C@@H]1C
active: [6] 31.2 µM | [11] 0.442 µM
not listed: [15] | [16] | [17] | [18]
inactive: all other assays above

Cc1cc(F)ccc1-c1cc(N2CC[C@@H](O)[C@H]2CO)ncc1N(C)C(=O)C(C)(C)c1cc(C(F)(F)F)cc(C(F)(F)F)c1
active: [15] 71.7 µM | [3] 12.3 µM | [5] 11.7 µM | [6] 70.6 µM | [7] 75.7 µM | [11] 10.3 µM | [14] 21.8 µM
not listed: [1] | [12] | [17] | [18]
inactive: all other assays above

CCCCOC(=O)CC(CC(=O)OCCCC)(OC(C)=O)C(=O)OCCCC
not listed: [1] | [12] | [17] | [18]
inactive: all other assays above

CCCCCCCCN(C)CCCCCCCC
not listed: [3] | [15]
inactive: all other assays above
